Measured values from PubChem BioAssay (Tox21).
“And” between values parts separate entries of the source, which are not always exact repeats. Equal entries are not always repeated. Records with an inconclusive call do not appear. Where a structure was tested more than once in an assay, its records may differ in their call. The source made the active and inactive calls. Unless noted, calls come from the whole dose curve; as a rule, active = well fitted curve in the direction sought with a large enough effect in the repeat runs; inconclusive = weak or mixed curves; inactive = no such curve, though single readings can be large; an effect the other way counts as inactive or inconclusive.

Legend:
[1] = target: Progesterone receptor (Homo sapiens) (UniProt P06401); test: qHTS assay to identify small molecule agonists of the progesterone receptor (PR) signaling pathway (AID 1346784; calls by dose curve; note: nearly all actives have a fitted effect of over 30% in size; note: potency is the fitted concentration of half-maximal effect)
Chain of Progesterone receptor (Homo sapiens) (P06401 whole entry, looked up): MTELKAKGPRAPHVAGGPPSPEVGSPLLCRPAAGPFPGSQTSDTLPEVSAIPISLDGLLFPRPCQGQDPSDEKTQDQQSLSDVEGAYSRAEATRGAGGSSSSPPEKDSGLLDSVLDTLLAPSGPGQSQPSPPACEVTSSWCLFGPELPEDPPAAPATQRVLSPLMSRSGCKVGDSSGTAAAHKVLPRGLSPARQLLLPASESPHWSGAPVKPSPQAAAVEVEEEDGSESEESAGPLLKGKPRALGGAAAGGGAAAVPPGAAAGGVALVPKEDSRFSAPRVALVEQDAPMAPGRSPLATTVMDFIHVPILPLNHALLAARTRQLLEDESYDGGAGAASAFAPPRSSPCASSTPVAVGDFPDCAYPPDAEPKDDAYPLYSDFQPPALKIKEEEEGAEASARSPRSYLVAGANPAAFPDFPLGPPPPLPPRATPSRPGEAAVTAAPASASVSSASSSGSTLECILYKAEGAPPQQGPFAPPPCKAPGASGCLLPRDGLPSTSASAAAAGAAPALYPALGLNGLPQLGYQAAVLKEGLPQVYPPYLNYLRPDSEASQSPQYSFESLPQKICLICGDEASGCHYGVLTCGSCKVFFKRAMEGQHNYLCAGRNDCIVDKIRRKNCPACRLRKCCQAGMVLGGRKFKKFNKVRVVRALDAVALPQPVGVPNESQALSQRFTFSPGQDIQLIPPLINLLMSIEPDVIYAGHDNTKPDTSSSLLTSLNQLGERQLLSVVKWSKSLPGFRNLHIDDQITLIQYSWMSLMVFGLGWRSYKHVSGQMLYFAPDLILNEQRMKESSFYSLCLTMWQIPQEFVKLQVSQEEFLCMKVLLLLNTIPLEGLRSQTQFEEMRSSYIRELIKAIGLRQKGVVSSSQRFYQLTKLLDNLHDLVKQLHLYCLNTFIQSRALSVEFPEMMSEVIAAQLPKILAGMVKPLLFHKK
Outline: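 Reporter assay, GripTite PR-UAS-bla HEK 293T cells: 16 hr exposure to DMSO-dissolved compounds at 37C, 5% CO2, in steroid-depleted (2% charcoal-stripped FBS) medium; beta-lactamase measured by FRET fluorescence.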

[2] = target: Progesterone receptor (Homo sapiens) (UniProt P06401); test: qHTS assay to identify small molecule antagonists of the progesterone receptor (PR) signaling pathway (AID 1346795; active = well fitted inhibition curve with a large enough effect in the signal ratio in the repeat runs, not every such curve was filed as active; the % refers to the signal ratio; note: potency is the fitted concentration of half-maximal effect)
Outline: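 Stimulus R5020 at 1 nM final; cells HEK293T PR-UAS-bla; medium with 2% charcoal-stripped FBS; compound exposure 16 hr at 37C, 5% CO2; detection by FRET beta-lactamase substrate, 2 hr, room temperature.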

[3] = qHTS assay to identify small molecule antagonists of the progesterone receptor (PR) signaling pathway - cell viability counter screen (AID 1346798); note: series mostly up to about 92 µM; nearly all actives have a fitted effect of over 50% in size
Outline: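 In the same plates used for the beta-lactamase readout, cell viability of compound- and R5020-treated PR-UAS-bla HEK293T cells (16 hr, 37C) was assessed by CellTiter-Glo luminescence.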

[4] = qHTS assay to identify small molecule agonists of the progesterone receptor (PR) signaling pathway - cell viability counter screen (AID 1346799; calls by dose curve; note: nearly all actives have a fitted effect of over 45% in size)
Outline: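 Multiplexed viability read: CellTiter-Glo luminescence, 30 min RT, following LiveBLAzer FRET measurement on PR-UAS-bla HEK293T cells exposed to compounds 16 hr.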

[5] = qHTS assay to identify small molecule antagonists of the TGF-beta/Smad signaling pathway - cell viability counter screen (AID 1346824); note: nearly all actives have a fitted effect of over 50% in size; note: potency is the fitted concentration of half-maximal effect
Outline: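 SBE-bla HEK 293T cells were plated overnight at 37 C, then given compounds in DMSO plus TGF-beta1 (added as 0.25 ng/mL solution) for 5 hr. After the bla read, CellTiter-Glo was added to the same wells and luminescence read after 30 min at room temperature.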

[6] = qHTS assay to identify small molecule agonists of the TGF-beta/Smad signaling pathway - cell viability counter screen (AID 1346829); note: nearly all actives have a fitted effect of over 45% in size; note: potency is the fitted concentration of half-maximal effect; for activity change, negative = cytotoxicity: top concentration of the series differs between compounds
Outline: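 In parallel with the Smad reporter read, viability of HEK 293T cells stably carrying SBE-bla is quantified by ATP luminescence following 5 hr compound treatment.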

[7] = qHTS assay to identify small molecule agonists of the TGF-beta/Smad signaling pathway (AID 1346859; active = well fitted activation curve with a large enough effect in the signal ratio in the repeat runs, not every such curve was filed as active; the % refers to the signal ratio; note: series mostly up to about 77 µM)
Outline: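 Screening used HEK 293T SBE-bla cells at 4,000/well. Test agents: 5 hr, 37 C. Detection: FRET substrate, 2 hr RT, then excitation 405 nm with emissions at 460 and 530 nm.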

[8] = target: Thyrotropin-releasing hormone receptor (Homo sapiens) (UniProt P34981); test: qHTS assay to identify small molecule antagonists of the thyrotropin-releasing hormone receptor (TRHR) signaling pathway (AID 1346877; active = well fitted inhibition curve with a large enough effect in the repeat runs, not every such curve was filed as active; note: potency is the fitted concentration of half-maximal effect)
Chain of Thyrotropin-releasing hormone receptor (Homo sapiens) (P34981 whole entry, looked up): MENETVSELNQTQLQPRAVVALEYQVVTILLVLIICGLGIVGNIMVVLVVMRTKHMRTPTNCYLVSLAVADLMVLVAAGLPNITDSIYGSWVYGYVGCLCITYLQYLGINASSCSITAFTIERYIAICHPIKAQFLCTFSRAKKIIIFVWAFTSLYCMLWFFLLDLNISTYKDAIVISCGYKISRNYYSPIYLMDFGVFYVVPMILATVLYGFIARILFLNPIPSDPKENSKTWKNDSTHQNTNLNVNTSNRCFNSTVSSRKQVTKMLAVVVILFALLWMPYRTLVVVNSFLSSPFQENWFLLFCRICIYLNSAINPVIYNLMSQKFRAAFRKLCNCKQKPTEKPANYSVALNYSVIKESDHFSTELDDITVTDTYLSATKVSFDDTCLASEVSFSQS
Outline: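 TRHR-expressing HEK293 cells loaded with calcium dye for 2 h at 37 C; compounds pre-incubated 5 min at room temperature before TRH challenge at 1 nM final. Intracellular calcium fluorescence read kinetically for 3 min; 15 concentrations in triplicate.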

[9] = target: Thyrotropin-releasing hormone receptor (Homo sapiens) (UniProt P34981); test: qHTS assay to identify small molecule agonists of the thyrotropin-releasing hormone receptor (TRHR) signaling pathway (AID 1346891; calls by dose curve; note: series mostly up to about 58 µM)
Outline: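 Readout was intracellular calcium fluorescence in TRHR-Hek293 cells. Cells were incubated 18 h, dye-loaded 2 h at 37 °C, and treated with compound in agonist mode.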

[10] = Human pregnane X receptor (PXR) small molecule agonists, qHTS cell viability counter screen (AID 1346977); note: nearly all actives have a fitted effect of over 50% in size; note: potency is the fitted concentration of half-maximal effect
Outline: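 In each well, the PXR reporter HepG2 line was checked for viability: CellTiter-Fluor reagent added 23hr post-dosing, fluorescence read after 1hr incubation at 37C.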
% is set by controls: 0 for no effect and ±100 for the full control effect.

CNC[C@H](O)c1ccc(O)c(O)c1
active: Potency [1] 4.33 µM
inactive: activation [1] -0.635% [at 19 µM] | Potency [2] | Potency [3] | Potency [4] | Potency [5] | Potency [6] | outcome [7] | Potency [8] | Potency [9] | Potency [10]

C=CC(=O)OCCCC
inactive: Potency [1] | Potency [2] | Potency [3] | Potency [4] | Potency [5] | Potency [6] | outcome [7] | Potency [8] | Potency [9] | Potency [10]

Cc1ccc(C)c(O)c1
inactive: Potency [1] | Potency [2] | Potency [3] | Potency [4] | Potency [5] | Potency [6] | outcome [7] | Potency [8] | Potency [9] | Potency [10]

Nc1ccc(N)c(Cl)c1
inactive: Potency [1] | Potency [3] | Potency [4] | Potency [5] | Potency [6] | outcome [7]
active: Potency [2] 27.3 µM
inactive and 30.2 µM (active): Potency [8]

OCCNCCO
inactive: Potency [1] | Potency [2] | Potency [3] | Potency [4] | Potency [5] | Potency [6] | outcome [7] | Potency [8] | Potency [9] | Potency [10]

CCCCCCCCCCCCCO
inactive: Potency [1] | Potency [2] | Potency [3] | Potency [4] | Potency [5] | Potency [6] | outcome [7] | Potency [8] | Potency [9] | Potency [10]

CC(=O)Nc1ccc2c(c1)Cc1cc(NC(C)=O)ccc1-2
inactive: Potency [1] | Potency [2] | Potency [3] | Potency [4] | Potency [5] | Potency [6] | outcome [7] | Potency [8] | Potency [9] | Potency [10]

CCCCCC1C(=O)CCC1CC(=O)OC (configuration not stated)
inactive: Potency [1] | Potency [2] | Potency [3] | Potency [4] | Potency [5] | Potency [6] | outcome [7] | Potency [8] | Potency [9] | Potency [10]

ClC/C=C/CCl
inactive: Potency [1] | Potency [2] | Potency [3] | Potency [4] | Potency [5] | Potency [6] | outcome [7] | Potency [8] | Potency [9]

Cc1ccc(/C(=C\CN2CCCC2)c2ccccn2)cc1
inactive: Potency [1] | Potency [2] | Potency [3] | Potency [4] | Potency [5] | Potency [6] | outcome [7]

CC1=CC(C)(C)Nc2ccccc21
inactive: Potency [1] | Potency [2] | Potency [3] | Potency [4] | Potency [5] | Potency [6] | outcome [7] | Potency [8] | Potency [9] | Potency [10]

CN1CCOCC1
inactive: Potency [1] | Potency [2] | Potency [3] | Potency [4] | Potency [5] | Potency [6] | outcome [7] | Potency [8] | Potency [9] | Potency [10]

Nc1cc([N+](=O)[O-])ccc1C(=O)O
inactive: Potency [1] | Potency [2] | Potency [3] | Potency [4] | Potency [5] | Potency [6] | outcome [7] | Potency [8] | Potency [9] | Potency [10]

O=[Se](O)O
inactive: Potency [1] | Potency [2] | Potency [3] | Potency [4] | viability change, negative = cytotoxic [5] 0.606% [at 15.8 µM] | activity change, negative = cytotoxicity [6] 8.13% [at 15.8 µM] | activation [7] -0.714% [at 15.8 µM] | Potency [8] | activity change, negative = cytotoxicity [10] 6.76% [at 19 µM]
active: Potency [5] 2.46 µM | Potency [6] 2.19 µM | Potency [10] 24.4 µM

CC(=O)OC(C)C
inactive: Potency [1] | Potency [2] | Potency [3] | Potency [4] | Potency [5] | Potency [6] | outcome [7] | Potency [8] | Potency [9] | Potency [10]

COC(=O)c1ccc(C)cc1
inactive: Potency [1] | Potency [2] | Potency [3] | Potency [4] | Potency [5] | Potency [6] | outcome [7] | Potency [8] | Potency [9] | Potency [10]

CCCCCCCCCCCCO
inactive: Potency [1] | Potency [2] | Potency [3] | Potency [4] | Potency [5] | Potency [6] | outcome [7] | Potency [8] | Potency [9] | Potency [10]

CC(=O)[C@@]1(O)CC[C@H]2[C@@H]3C[C@H](C)C4=CC(=O)C=C[C@]4(C)[C@@]3(F)[C@@H](O)C[C@@]21C
active: Potency [1] 61.1 nM and 168 nM
inactive: Potency [2] | Potency [3] | Potency [4] | Potency [5] | Potency [6] | outcome [7] | Potency [8] | Potency [9] | Potency [10]

NCCS(=O)(=O)O
inactive: Potency [1] | Potency [2] | Potency [3] | Potency [4] | Potency [5] | Potency [6] | outcome [7] | Potency [8] | Potency [9] | Potency [10]

O=C1CCc2ccccc2O1
inactive: Potency [1] | Potency [2] | Potency [3] | Potency [4] | Potency [5] | Potency [6] | outcome [7] | Potency [8] | Potency [9] | Potency [10]

O=Cc1ccccc1C=O
inactive: Potency [1] | Potency [2] | Potency [3] | Potency [4] | Potency [5] | Potency [6] | outcome [7] | Potency [8] | Potency [9]
48.6 µM (active) and inactive: Potency [10]

Nc1cc(Cl)c(N)c(Cl)c1
inactive: Potency [1] | Potency [2] | Potency [3] | Potency [4] | Potency [5] | Potency [6] | outcome [7] | Potency [8] | Potency [9] | Potency [10]
